Assay results from the supplement of paper PMC12350171.
Structures can show the parent of a compound that is named as a salt.

What was measured:
Conditions in all cases: 20 µM
[1] = system: Salmonella enterica typhimurium; experiment: growth AUC normalised to DMSO control (fraction of control); higher = less growth inhibition, active = hit call of the paper
In short: (§1)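 For the AUC endpoint, growth curves were integrated by the trapezoidal rule up to the exponential-to-stationary transition and normalised to DMSO controls on the same plate. The curves came from OD578 readings taken hourly for 24 h, in three biological replicates. Pathogens had been passaged anaerobically twice and inoculated at an OD578 of 0.01 into pre-reduced mGAM plates carrying 20 μM compound and 1% DMSO, sealed with breathable membranes. Medium for Haemophilus parainfluenzae also contained hemin and NAD.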

Shigella flexneri = experiment: as above
In short: as §1

Vibrio cholerae = experiment: as above
In short: as §1

[2] = system: Yersinia pseudotuberculosis; experiment: as above
In short: as §1

P. vulgatus RND KO = experiment: growth AUC normalised to DMSO control (median) (fraction of control); higher = less growth inhibition, active = hit call of the paper
In short: (§2)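 Anaerobic growth was tracked hourly at OD578 for 24 h in 96-well plates of mGAM seeded at OD578 0.01 with each approved-drug library compound at 20 μM and 1% DMSO. Strains had first been passaged twice overnight without oxygen. Three biological replicates were run. The reported median is the area under the curve, calculated by the trapezoidal rule on curves truncated at entry into stationary phase and normalised to vehicle wells on the same plate.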

P. vulgatus WT = experiment: as above
In short: as §2

[3] = system: S. enterica typhimurium WT; experiment: as above
In short: as §2

[4] = system: S. enterica typhimurium tolC KO; experiment: as above
In short: as §2

Measured: growth AUC normalised to DMSO control
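Throughout, for growth AUC normalised to DMSO control (median): active when median AUC fell below 0.1.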

CCN(CC)CCCC(C)Nc1c2ccc(Cl)cc2nc2ccc(OC)cc12 (stereo not drawn) [Quinacrine dihydrochloride hydrate]
inactive: [1] 0.957 | Shigella flexneri 0.933 | Vibrio cholerae 1.04 | [2] 0.996 | P. vulgatus RND KO 1.01 | P. vulgatus WT 0.986 | [3] 0.99 | [4] 0.978

O=C(c1ccc(OCCN2CCCCC2)cc1)c1c(-c2ccc(O)cc2)sc2cc(O)ccc12 [Raloxifene hydrochloride]
inactive: [1] 1.01 | Shigella flexneri 0.992 | Vibrio cholerae 0.988 | [2] 0.981 | P. vulgatus RND KO 1.06 | P. vulgatus WT 1.01 | [3] 1.02 | [4] 1.01

C[C@]12CCC(=O)C=C1C=C[C@@H]1[C@@H]2CC[C@@]2(C)[C@H]1CC[C@@]21CCC(=O)O1 [Canrenone]
inactive: [1] 1.01 | Shigella flexneri 1.06 | Vibrio cholerae 1.03 | [2] 1.01 | P. vulgatus RND KO 1.07 | P. vulgatus WT 1.1 | [3] 1.01 | [4] 0.939

CCn1cc(C(=O)O)c(=O)c2cc(F)c(N3CCNCC3)nc21 [Enoxacin]
active: [1] 0.00943 | Shigella flexneri 0.0451 | Vibrio cholerae 0.033 | [2] 0.0435 | [3] 0.00979 | [4] 0.00708
inactive: P. vulgatus RND KO 0.136 | P. vulgatus WT 0.419

NS(=O)(=O)c1cc(Cl)c(Cl)c(S(N)(=O)=O)c1 [Dichlorphenamide]
inactive: [1] 1.01 | Shigella flexneri 1.06 | Vibrio cholerae 1.07 | [2] 1.02 | P. vulgatus RND KO 1.05 | P. vulgatus WT 1.04 | [3] 0.995 | [4] 1.01

C#C[C@]1(O)CC[C@H]2[C@@H]3CCC4=C(CCC(=O)C4)[C@H]3CC[C@@]21C [Norethynodrel]
inactive: [1] 1 | Shigella flexneri 1 | Vibrio cholerae 0.994 | [2] 0.992 | P. vulgatus RND KO 0.992 | P. vulgatus WT 1.01 | [3] 0.996 | [4] 0.993
